Results published in PMC8384837, “Expanding the binding specificity for RNA recognition by a PUF domain”.

These sequences were tested against PUM1 PUF domain R3-CRC (Homo sapiens, UniProt Q14671 828-1176, Q939C) (assay: yeast three-hybrid, YBZ-1, SC-Leu-His + 0.5 mM 3-AT, 4 days). Conditions: tags: N-Gal4 AD-HA kept; label: inside an RPR1-promoter hybrid RNA with tandem MS2 sites; ssRNA.
In short: (§1)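 The interaction score is the logarithmic change in variant frequency from input to selection. It uses log2, with a pseudocount of 1 for absent variants, and frequencies came from PCR-amplified, Illumina-sequenced repeat regions. The libraries were Pumilio-1 PUF domains randomized at the three base-contacting residues per repeat, co-expressed with matching RNA elements in strain YBZ-1 (LexA–MS2 coat fusion, HIS3 reporter). Plating lasted four days on SC-Leu (input) or SC-Leu-His + 0.5 mM 3-AT (selection).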
“GGCUAGAACUAGUGGAUCCCCCGGCGCCCGGCGGCUCGAGCCCGGGUAAGUGUAAUUAGUCUGCAUGCCGCCGGGCGCCAUGCCUGCAGGUCGACUCUAGAAAACAUG” was tested, and the binding signal was 2.22 log2 enrichment (interaction score).
“GGCUAGAACUAGUGGAUCCCCCGGCGCCCGGCGGCUCGAGCCCGGGUAAGUGUAAGUAGUCUGCAUGCCGCCGGGCGCCAUGCCUGCAGGUCGACUCUAGAAAACAUG” was tested, and the binding signal was 2.62 log2 enrichment (interaction score).
For “GGCUAGAACUAGUGGAUCCCCCGGCGCCCGGCGGCUCGAGCCCGGGUAAGUGUAAAUAGUCUGCAUGCCGCCGGGCGCCAUGCCUGCAGGUCGACUCUAGAAAACAUG”, the binding signal was 2.51 log2 enrichment (interaction score).

What follows are sequences tested against PUM1 PUF domain R4-VPS (Homo sapiens, UniProt Q14671 828-1176, N971V;H972P;Q975S) in the same assay as above. Conditions: tags: N-Gal4 AD-HA kept; label: inside an RPR1-promoter hybrid RNA with tandem MS2 sites; ssRNA.
In short: as §1
For “GGCUAGAACUAGUGGAUCCCCCGGCGCCCGGCGGCUCGAGCCCGGGUAAGUGUACAUAGUCUGCAUGCCGCCGGGCGCCAUGCCUGCAGGUCGACUCUAGAAAACAUG”, the binding signal was 2.28 log2 enrichment (interaction score).
With “GGCUAGAACUAGUGGAUCCCCCGGCGCCCGGCGGCUCGAGCCCGGGUAAGUGUAUAUAGUCUGCAUGCCGCCGGGCGCCAUGCCUGCAGGUCGACUCUAGAAAACAUG” the binding signal was 2.93 log2 enrichment (interaction score).
For “GGCUAGAACUAGUGGAUCCCCCGGCGCCCGGCGGCUCGAGCCCGGGUAAGUGUAAAUAGUCUGCAUGCCGCCGGGCGCCAUGCCUGCAGGUCGACUCUAGAAAACAUG”, the binding signal was 1.66 log2 enrichment (interaction score).

Each sequence was assayed against PUM1 PUF domain R4-SNS (Homo sapiens, UniProt Q14671 828-1176, N971S;H972N;Q975S) in the same assay as above. Conditions: tags: N-Gal4 AD-HA kept; label: inside an RPR1-promoter hybrid RNA with tandem MS2 sites; ssRNA.
In short: as §1
For “GGCUAGAACUAGUGGAUCCCCCGGCGCCCGGCGGCUCGAGCCCGGGUAAGUGUACAUAGUCUGCAUGCCGCCGGGCGCCAUGCCUGCAGGUCGACUCUAGAAAACAUG”, the binding signal was 0.99 log2 enrichment (interaction score).
“GGCUAGAACUAGUGGAUCCCCCGGCGCCCGGCGGCUCGAGCCCGGGUAAGUGUAUAUAGUCUGCAUGCCGCCGGGCGCCAUGCCUGCAGGUCGACUCUAGAAAACAUG” was tested, and the binding signal was 2.15 log2 enrichment (interaction score).
“GGCUAGAACUAGUGGAUCCCCCGGCGCCCGGCGGCUCGAGCCCGGGUAAGUGUAAAUAGUCUGCAUGCCGCCGGGCGCCAUGCCUGCAGGUCGACUCUAGAAAACAUG” was tested, and the binding signal was 2.68 log2 enrichment (interaction score).
